DT40 TDP1 CPT: DT40-hTDP1 cell growth loss with CPT; chicken DT40 Tdp1-/-;hTDP1 cells + 20 nM CPT, ATP luminescence, 48 h; Potency, µM (doses to about 46.2 µM), without a hit: at the top dose activity change, negative = growth inhibition, usual class: inhibitors; 420,000 tested, 12% active; further: nearly all actives have a fitted effect of over 55% in size
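Cell growth measured by CellTiter-Glo luminescence after a minimum 48 h, 37 C compound exposure with 20 nM CPT in Tdp1-knockout DT40 cells stably expressing hTDP1, seeded 400/well; qHTS titration format.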
TDP1 cell noCPT: qHTS for Inhibitors of human tyrosyl-DNA phosphodiesterase 1 (TDP1): qHTS in cells in absence of CPT; DT40 Tdp1-/- hTDP1 cells, no CPT, ATP luminescence, 48 h; Potency, µM (doses to about 46.2 µM), without a hit: at the top dose activity change, negative = growth inhibition, actives largely listed as inhibitors; 420,000 tested, 15% active; AID 686978, 2013; further: nearly all actives have a fitted effect of over 55% in size
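A cellular qHTS used chicken DT40 cells lacking endogenous Tdp1 but carrying stably transfected human TDP1. Compounds were applied without camptothecin, and cell growth kinetics were judged by ATP-dependent luminescence after ≥48 hr.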
TDP1 inh: inhibitors of human tyrosyl-DNA phosphodiesterase TDP1 | Q9NUW8 | recombinant TDP1, AlphaScreen DNA substrate cleavage | Potency, µM (doses to about 130 µM), without a hit: at the highest dose activity change, negative = inhibition, hits mostly inhibitors | 350,000 tested, 0.28% active | AID 485290; further: nearly all actives have a fitted effect of over 40% in size
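E. coli-derived human Tdp1, 1 nM final. Cpd preinc 15 min RT; substrate 15 nM final, 5 min RT; AS bead mix 10 ug/ml final, 10 min RT. Signal loss = tyrosine-FITC cleavage. No-enzyme wells = max signal.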
PLK1 PBD inh: inhibitors of human PLK1 polo-box domain binding; Plk1 PBD binding of FITC phosphopeptide, fluorescence polarization; Potency, µM, inactives show max response, negative = inhibition, usual class: inhibitors; 360,000 tested, 2.8% active; further: series mostly up to about 57 µM; nearly all actives have a fitted effect of over 65% in size
VDR inhibitor: inhibitors of human vitamin D receptor; 400,000 tested, 0.93% active; Potency, µM, for inactives: max response, negative = inhibition, usual class: inhibitors; VDR-SRC2-3 peptide fluorescence polarization, 2 h; AID 504847
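After 23 nl compound addition and a short centrifugation, plates sat for 2 hours at ambient temperature; polarization of fluorescence then indicated loss of VDR binding to peptide SRC2-3.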
GCN5L2 inh: inhibitors of human GCN5L2 histone acetyltransferase. Q92830. GCN5L2 HAT assay, ThioGlo1 CoA-SH fluorescence. Potency, µM (doses to about 58.9 µM), for the others: at the top dose activity change, negative = inhibition, most hits filed as inhibitors. 390,000 tested, 0.21% active
Target sequence (Q92830 whole entry, looked up): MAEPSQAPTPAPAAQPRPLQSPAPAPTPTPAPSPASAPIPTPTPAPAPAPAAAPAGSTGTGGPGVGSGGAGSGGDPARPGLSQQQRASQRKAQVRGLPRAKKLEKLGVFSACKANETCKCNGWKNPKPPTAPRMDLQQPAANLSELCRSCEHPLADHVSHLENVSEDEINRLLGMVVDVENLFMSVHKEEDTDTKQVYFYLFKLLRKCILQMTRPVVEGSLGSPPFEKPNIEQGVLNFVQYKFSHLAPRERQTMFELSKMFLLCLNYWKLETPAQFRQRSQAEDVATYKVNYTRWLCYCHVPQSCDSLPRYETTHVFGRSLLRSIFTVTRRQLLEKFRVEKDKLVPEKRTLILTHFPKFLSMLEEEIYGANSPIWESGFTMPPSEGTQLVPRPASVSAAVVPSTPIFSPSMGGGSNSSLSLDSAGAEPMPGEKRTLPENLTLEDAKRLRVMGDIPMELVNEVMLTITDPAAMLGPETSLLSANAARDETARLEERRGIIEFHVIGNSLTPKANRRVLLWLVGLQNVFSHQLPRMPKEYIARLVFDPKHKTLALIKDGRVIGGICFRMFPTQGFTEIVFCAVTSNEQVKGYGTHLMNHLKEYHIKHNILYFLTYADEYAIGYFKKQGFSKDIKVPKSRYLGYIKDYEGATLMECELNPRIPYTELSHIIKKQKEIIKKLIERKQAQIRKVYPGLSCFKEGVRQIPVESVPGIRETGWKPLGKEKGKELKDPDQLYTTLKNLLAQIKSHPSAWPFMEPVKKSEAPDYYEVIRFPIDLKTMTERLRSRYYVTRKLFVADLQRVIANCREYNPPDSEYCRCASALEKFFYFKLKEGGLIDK
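Enzyme at 20nM final was mixed with library compounds for 15 min at room temperature. Peptide H3(1-25) at 75uM, acetyl-CoA at 70uM and ThioGlo1 at 50uM were then added. Plates were read immediately and after 20 min (Ex340nm/Em540nm).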
Numbers without * were called inactive. In the library only some 18% were active in any assay of this set; here they are far more common. The call rests on the fitted dose curve; in most records, active means well fitted curve in the direction sought with a large enough effect; inconclusive means small, poorly fitted or top-dose-only effect, or another doubt; inactive means no such curve, though single readings can be large; an effect the other way counts as inactive or inconclusive. On the % scale 0 is the no-effect control and ±100 the full control effect; potency means the concentration at half of the fitted maximal effect.

What do the screens show for `Cc1ccc(C)c(C(=O)CN2C(=O)NC3(CCc4ccccc43)C2=O)c1` (stereo unspecified)?
DT40 TDP1 CPT: inconclusive; TDP1 cell noCPT: inconclusive; TDP1 inh: 0.6%; PLK1 PBD inh: -6.5%; VDR inhibitor: 9.1%; GCN5L2 inh: -7.8%

What do the screens show for `O=C(Nc1ccccc1Br)N1CCN2CCCCC2C1` (stereo unspecified)?
DT40 TDP1 CPT: -22.1%; TDP1 cell noCPT: 11.1%; TDP1 inh: 2.8%; VDR inhibitor: 4.1%; GCN5L2 inh: -7.6%

What do the screens show for `COc1cccc(CN(C)CCCn2cnc(C(=O)Nc3ccc(C)c(C)c3)n2)c1`?
DT40 TDP1 CPT: 20.6µM*; TDP1 cell noCPT: inconclusive; PLK1 PBD inh: -2.6%; VDR inhibitor: 13.9%

What do the screens show for `O=C(CSC1=NCCN1)Nc1cccc([N+](=O)[O-])c1`?
DT40 TDP1 CPT: 14.6µM*; TDP1 cell noCPT: 20.6µM*; TDP1 inh: 5.8%; PLK1 PBD inh: inconclusive; VDR inhibitor: -6.3%; GCN5L2 inh: 1.6%

What do the screens show for `CN(Cc1ccccc1)C(=O)NC1CCCCC1`?
DT40 TDP1 CPT: -5.4%; TDP1 cell noCPT: 7.2%; TDP1 inh: 6.7%; PLK1 PBD inh: -3.8%; VDR inhibitor: 17.6%; GCN5L2 inh: -3.8%

How did Cc1ccc(NC(=O)c2cnc(N3CCN(c4ccccn4)CC3)c3ccccc23)c(Br)c1 do in these assays?
DT40 TDP1 CPT: 14.6µM*; TDP1 cell noCPT: 13µM*; TDP1 inh: 3.7%; PLK1 PBD inh: 23.8µM*; VDR inhibitor: 1.0%; GCN5L2 inh: -30.0%

What do the screens show for `COc1cccc(C(=O)Nc2ccc3c(c2)C(=O)c2ccccc2C3=O)c1`?
DT40 TDP1 CPT: inconclusive; TDP1 cell noCPT: -15.7%; PLK1 PBD inh: 26.7µM*; VDR inhibitor: -14.8%; GCN5L2 inh: -0.4%

How did Cc1ccc(-c2noc(C3CCCCC3)n2)cc1 do in these assays?
DT40 TDP1 CPT: -25.1%; TDP1 cell noCPT: -27.6%; TDP1 inh: -3.8%; PLK1 PBD inh: 1.0%; VDR inhibitor: 4.8%; GCN5L2 inh: 33.3%

Results for CN1CCN(CCCNC(=O)CCc2nnc3n(Cc4ccccc4Cl)c(=O)c4ccccc4n23)CC1 ?
DT40 TDP1 CPT: -18.3%; TDP1 cell noCPT: -0.3%; TDP1 inh: 4.8%; PLK1 PBD inh: 1.6%; VDR inhibitor: -8.5%; GCN5L2 inh: -15.0%

Results for CC(=O)N1c2ccc(S(=O)(=O)NCCC(=O)Nc3ccc(C)c(Cl)c3)cc2CC1C (stereo unspecified) ?
DT40 TDP1 CPT: 14.6µM*; TDP1 cell noCPT: 13µM*; TDP1 inh: 2.4%; PLK1 PBD inh: 0.8%; VDR inhibitor: -10.1%; GCN5L2 inh: -11.1%

What do the screens show for `COc1ccc(-c2csc3ncnc(N4CCN(S(=O)(=O)c5ccc(Cl)s5)CC4)c23)cc1`?
DT40 TDP1 CPT: inconclusive; TDP1 cell noCPT: 29.1µM*; PLK1 PBD inh: 0.2%; VDR inhibitor: 24.0%; GCN5L2 inh: -13.5%

How did Cc1cccc(C)c1Nc1sc(C(=O)c2ccccc2)c(N)c1C(=O)Nc1ccc(F)cc1 do in these assays?
DT40 TDP1 CPT: inconclusive; TDP1 cell noCPT: 20.6µM*; TDP1 inh: 7.4%; VDR inhibitor: 9.5%; GCN5L2 inh: 0.4%

How did Cc1ccc(CN2C(=O)c3ccccc3S(=O)(=O)c3ccc(C(=O)OCC4CCCO4)cc32)cc1 (stereo unspecified) do in these assays?
DT40 TDP1 CPT: inconclusive; TDP1 cell noCPT: inconclusive; TDP1 inh: 7.9%; VDR inhibitor: 8.7%; GCN5L2 inh: 15.7%

What do the screens show for `Cc1ccc(C(=O)OCC(=O)NCC2COc3ccccc3O2)cc1` (stereo unspecified)?
DT40 TDP1 CPT: -12.7%; TDP1 cell noCPT: -12.0%; TDP1 inh: 0.2%; PLK1 PBD inh: -6.9%; VDR inhibitor: 7.0%; GCN5L2 inh: 0.5%

How did COc1ccc(S(=O)(=O)N2CCN(c3nn(C)c(=O)n(C)c3=O)CC2)cc1 do in these assays?
DT40 TDP1 CPT: inconclusive; TDP1 cell noCPT: 16.4µM*; TDP1 inh: -0.3%; PLK1 PBD inh: -1.3%; VDR inhibitor: -24.4%; GCN5L2 inh: -1.7%
